From ChEMBL document CHEMBL3988442, “University of Dundee, Small-Polar-MMV Screening Library” (2021)
The campaign covered roughly 48,000 compounds. About 13,000 (27%) showed an effect of 50% or more. The list shows a part of the results.

What follows are molecules tested on Wolbachia pipientis (assay: Anti-Wolbachia Cell-Based Screen). Details: 5 µM.
Type: functional
Parameters: scale not given: in the data most compounds retested in dose-response had high values
With `O=C(Cn1ccc2ccccc21)N1CCC(Oc2cnccn2)CC1` the “Percent Effect” value was 0.2299%. `CC(=O)N1CCC(n2nccc2-c2cnc(N)nc2)CC1` was tested, and the “Percent Effect” value was 106.3%. In the case of `COCCNC(=O)CN(C)C(C)c1nc(C)no1` (configuration not stated), the “Percent Effect” value was 119.8%. With `CC(C)(O)CCc1cccc(C(=O)NCC2CN(S(C)(=O)=O)CCO2)c1` (configuration not stated) the “Percent Effect” value was -12.96%. In the case of `Cc1nonc1C1CCCN1C(=O)c1cc2n(n1)CCCN(C(C)C)C2` (configuration not stated), the “Percent Effect” value was 4.032%. For `Cc1csc([C@H]2C[C@@H]3CCN(Cc4cnn(C)c4)C[C@H]3O2)n1`, the “Percent Effect” value was 5.32%. `Cc1ccc2c(c1)C(NC1CCN(C)CC1)CCCO2` (configuration not stated) was tested, and the “Percent Effect” value was 0.3143%. For `COc1cc(C#N)ccc1OC12CCCN(CC1)C2` (configuration not stated), the “Percent Effect” value was 107.4%. `CCc1cn[nH]c1C1CCCN(C(=O)c2ncoc2C(C)C)C1` (configuration not stated) was tested, and the “Percent Effect” value was 0.179%. In the case of `COCC1CN(Cc2ccc(C)o2)Cc2cn(C)nc21.O=C(O)C(F)(F)F.O=C(O)C(F)(F)F` (configuration not stated), the “Percent Effect” value was -19.49%. `COCCO[C@H]1CCN(Cc2ccsc2)[C@H]1Cc1cccnc1.O=C(O)C(F)(F)F.O=C(O)C(F)(F)F` was tested, and the “Percent Effect” value was 103.2%. For `Cc1c(I)cccc1C(=O)NCc1ncc[nH]1`, the “Percent Effect” value was -7.865%. With `CN1CCC(Cc2cc(Nc3ccccn3)ncn2)CC1` the “Percent Effect” value was 68.08%. In the case of `CNC(=O)[C@@H](C1CCCCC1)N1CCC[C@H]1C(=O)N(C)CCN(C)C.Cl.Cl`, the “Percent Effect” value was 6.649%. With `Cc1nn(C)c(C)c1C1CCCN1Cc1nc2ccccc2n1C` (configuration not stated) the “Percent Effect” value was 136.2%. With `CCn1ccnc1CN1CCCC(CO)(Cc2cccc(Cl)c2)C1` (configuration not stated) the “Percent Effect” value was -3.247%. With `N#Cc1ccccc1N1CCN(C(=O)NCCN2CCOCC2)CC1` the “Percent Effect” value was -5.749%. In the case of `COc1cc([C@@H]2N[C@H](c3nccs3)Cc3ccsc32)cc(OC)c1OC`, the “Percent Effect” value was 111.7%. With `CN(Cc1ccccc1)C(=O)c1cc2c(c(S(N)(=O)=O)c1)CCC2` the “Percent Effect” value was -0.2198%. With `CCN1CC2(CC1=O)CN(C(=O)C(C)C)CCN(S(C)(=O)=O)C2` (configuration not stated) the “Percent Effect” value was 4.611%. `COc1ccc(CC(=O)N2CCC(Nc3ccc(C)nn3)CC2)cc1` was tested, and the “Percent Effect” value was 95.7%. With `CC(C)n1cnnc1CN(C)CC1CCCNC1` (configuration not stated) the “Percent Effect” value was -3.149%. `COc1ccccc1N1CCN(C(=O)CSC(C)C)C(C)C1` (configuration not stated) was tested, and the “Percent Effect” value was -5.211%. In the case of `Cc1nc(CCN(C)C(=O)CCNC(=O)c2ccccc2F)no1`, the “Percent Effect” value was -9.414%. For `CN(Cc1nc(C(F)(F)F)cs1)C(=O)CCc1ccccn1`, the “Percent Effect” value was 104.8%. `CCOCCN1C[C@H](c2cccc(OC)c2)[C@@H](N)C1` was tested, and the “Percent Effect” value was -6.771%. With `COc1ccc(Br)cc1CN(C)C(C)c1nc(C(C)C)no1` (configuration not stated) the “Percent Effect” value was 18.35%. `Cc1nn(C)c(C)c1CCC(=O)NCc1csc(N2CCCC2)n1` was tested, and the “Percent Effect” value was -4.027%. With `Cc1cnc(N2CCC3(CCC(C(=O)NC(C)C)C3)CC2)nc1.O=C(O)C(F)(F)F` (configuration not stated) the “Percent Effect” value was -24.15%. In the case of `CN(C)C1Cc2ccccc2N(S(=O)(=O)c2ccc(C#N)cc2)C1` (configuration not stated), the “Percent Effect” value was -15.49%. With `CCCOC1CCCN(C(=O)Cn2cccc(C(F)(F)F)c2=O)C1` (configuration not stated) the “Percent Effect” value was -4.197%. `N#Cc1cccc(NC(=O)N2CCCC(N3CCCC3=O)C2)c1` (configuration not stated) was tested, and the “Percent Effect” value was -2.402%. For `Cc1ccc2c(n1)N(CCn1cccn1)CCN(C1CCOCC1)C2.O=C(O)C(F)(F)F.O=C(O)C(F)(F)F`, the “Percent Effect” value was 93.94%. In the case of `Cc1cccc(N2Cc3nc(=O)[nH]n3C2=O)c1`, the “Percent Effect” value was 2.871%. For `Cc1occc1C(=O)NCC(=O)NCCCOc1ccc(F)cc1`, the “Percent Effect” value was -8.265%. For `Cc1ccc2c(n1)N(CC1CC1)CCN(Cc1cnn(C)c1)C2`, the “Percent Effect” value was 122.1%. For `COc1ccc(N(CCC(N)=O)C(=O)CSc2ccc(F)c(F)c2)cc1`, the “Percent Effect” value was 6.569%. For `CC(C)c1cc(CNC(=O)NCc2cccc(N3CC=CC3)c2)on1`, the “Percent Effect” value was 1.94%. With `CC1CCN(S(=O)(=O)c2cccnc2)c2ccccc2S1` (configuration not stated) the “Percent Effect” value was -3.494%. In the case of `CN(Cc1ccncc1)C1CC2(CCN(C(=O)c3ccnnc3)CC2)C1`, the “Percent Effect” value was 2.338%. With `Cc1nc(C)n(CC2CCCN(CC(=O)Nc3nncs3)C2)n1` (configuration not stated) the “Percent Effect” value was -5.341%. In the case of `Cc1cnc(-c2nc(O)c3c(n2)CN(C(=O)C2CCOC2)CC3)cn1` (configuration not stated), the “Percent Effect” value was 177.2%. With `O=S(=O)(c1ccc(C(F)(F)F)cc1)N1CCC(OCc2ccccn2)C1` (configuration not stated) the “Percent Effect” value was -13.15%. In the case of `Cc1ccccc1C(C)CC(=O)N1CC[C@H](O)C1` (some centres not stated), the “Percent Effect” value was -9.659%. With `CCC(N)C(=O)N1CCC(OCc2ccc(Cl)c(Cl)c2)CC1.Cl` (configuration not stated) the “Percent Effect” value was 104.6%. With `CCc1ccc(O)c(C(=O)NC2CCN(Cc3ccncc3)CC2)c1` the “Percent Effect” value was 19.96%. For `CC(C)(C)c1noc(CCCC(=O)N2CCCC(c3ccn[nH]3)C2)n1` (configuration not stated), the “Percent Effect” value was -11.26%. `CSCc1ccc(CNCCCN2CCOCC2)o1` was tested, and the “Percent Effect” value was 3.399%. For `Cc1ccc(NC(=O)NC(C)c2nc[nH]n2)cc1Cl` (configuration not stated), the “Percent Effect” value was -5.292%. In the case of `Cn1cc(CN2CCCC(CCc3c(F)cccc3F)C2)cn1` (configuration not stated), the “Percent Effect” value was 4.691%. In the case of `CC(=O)N(C)CC(=O)NC1(c2ccc(Br)cc2)CC1`, the “Percent Effect” value was -3.81%. For `CCC(C)(O)CNC(=O)Nc1ccc(C)cc1Br` (configuration not stated), the “Percent Effect” value was -22.84%.
